Experimental data published in ChEMBL document CHEMBL1201862, “PubChem BioAssay data set” (2004).
Several values for one entry are separate records, joined by “and”; a condition that tells them apart may be missing. Equal entries are not always repeated.

Assay: M. tuberculosis growth inhibition, dose response, purified and synthesized samples, set 9 (AID 602435); call rule not given here
Assay type: functional

Compound | IC90
O=C(c1ccc(CNc2c(N3CCCC3)c(=O)c2=O)cc1)N1CCc2ccccc2C1 | > 50 µM (active)
CC1CC(C)CN(C(=O)C2CCC(CNc3c(N4CCCCC4)c(=O)c3=O)CC2)C1 (configuration not stated) | > 75 µM (active) and > 50 µM (active)
CC(=O)c1ccc(NC(=O)c2ccc(CNc3c(N4CCOCC4)c(=O)c3=O)cc2)cc1 | > 50 µM (active)
O=C(c1ccc(CNc2c(N3CCCC3)c(=O)c2=O)cc1)N1CC=C(c2ccccc2)CC1 | > 44.6 µM (active) and > 50 µM (active)
CC1CC(C)CN(C(=O)c2ccc(CNc3c(N4CCCC4)c(=O)c3=O)cc2)C1 (configuration not stated) | > 50 µM (active)
CC1CCCN(C(=O)c2ccc(CNc3c(N4CCCCC4)c(=O)c3=O)cc2)C1 (configuration not stated) | > 50 µM (active)
CC(C)OC(=O)CSc1ncnc2c1cnn2-c1ccccc1 | > 100 µM (active)
O=C(C1CCC(CNc2c(N3CCCCC3)c(=O)c2=O)CC1)N1CCCCC1 (configuration not stated) | > 50 µM (active)
Cc1cccc(N2CCN(C(=O)c3ccc(CNc4c(N5CCC(C)CC5)c(=O)c4=O)cc3)CC2)c1C | > 50 µM (active)
COc1ccc(N2CCN(C(=O)c3ccc(CNc4c(N5CCOCC5)c(=O)c4=O)cc3)CC2)cc1 | > 73.2 µM (active) and > 39 µM (active)
CC1CCN(C(=O)c2ccc(CNc3c(N4CCCC4)c(=O)c3=O)cc2)CC1 | > 50 µM (active)
O=C(c1ccc(CNc2c(N3CCCC3)c(=O)c2=O)cc1)N1CCC(c2ccccc2)CC1 | > 100 µM (active)
CC(C)CCNC(=O)CSc1nc2c(c(=O)[nH]1)CCCCC2 | > 100 µM (active)
O=C(c1ccc(CNc2c(N3CCCC3)c(=O)c2=O)cc1)N1CCN(c2ccccc2)CC1 | > 83.3 µM (active)
O=C(NCCc1ccc(Cl)cc1)C1CCC(CNc2c(N3CCCCC3)c(=O)c2=O)CC1 (configuration not stated) | > 50 µM (active)
CC1CCCN(C(=O)C2CCC(CNc3c(N4CCCCC4)c(=O)c3=O)CC2)C1 (configuration not stated) | > 50 µM (active)
O=C(c1ccc(CNc2c(N3CCOCC3)c(=O)c2=O)cc1)N1CCN(c2ccccc2)CC1 | > 100 µM (active)
